# Active and inactive are the calls of the source.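 How the source made its calls, unless noted: active means compounds that lower survival of HCT116 colon cancer cells in the luminescence readout, no numeric limit stated; inactive means the rest.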
# Assay: HCT116 colon cancer cell growth inhibition, primary screen, CellTiter-Glo luminescence, NPC library (AID 1117342)
# Conditions: at 20 µM (top of the series)
row,Compound,inhibition of viability
1,Cc1ccc(O)c(-n2nc3ccccc3n2)c1,-0.8% (inactive)
2,Nc1c(NC/C=C\COc2cc(CN3CCCCC3)ccn2)c(=O)c1=O,8.6% (inactive)
3,CCCCNC(=O)NS(=O)(=O)c1ccc(N)cc1,1.4% (inactive)
4,CC(=O)c1cc2ccccc2s1,31.2% (inactive)
5,NS(=O)(=O)c1ccc(Cl)c(S(N)(=O)=O)c1,-6% (inactive)
6,CC(C)Cc1ccc(CC(=O)O)cc1,-3.5% (inactive)
7,NCC(=O)O,-28% (inactive)
8,CC12CCC(C[N+](C)(CCC[N+](C)(C)C)C1)C2(C)C (stereo not given),-7.3% (inactive)
9,CN(C)C(=O)CNC(=O)Cc1ccccc1,7.5% (inactive)
10,Cc1cccc(N(C)C(=S)Oc2ccc3c(c2)CCC3)c1,55.5% (active)
11,COc1cc2c(cc1OC)C(C(C(=O)N(CCc1ccc(OC)c(OC)c1OC)CCc1ccc(OC)c(OC)c1OC)c1ccccc1)=NCC2 (stereo not given),83.5% (active)
12,O=C1CCC(C(=O)O)N1 (stereo not given),2.4% (inactive)
13,O=Cc1ccc(O)c(O)c1O,44.2% (inactive)
14,O=S(c1cc(Cl)cc(Cl)c1O)c1cc(Cl)cc(Cl)c1O,112% (active)
15,CC(C)(C)c1cc(C=O)cc(C(C)(C)C)c1O,4.5% (inactive)
16,CN(CC1(C)CCCO1)S(=O)(=O)c1ccc(Cl)c(S(N)(=O)=O)c1 (stereo not given),12.4% (inactive)
17,CCCCC(C)(O)CC=C[C@H]1[C@H](O)CC(=O)[C@H]1CCCCCCC(=O)OC (stereo not given in full),-12.9% (inactive)
18,C=CCOc1cc(Cl)ccc1C(=O)NCCN(CC)CC,30% (inactive)
19,CC(=O)SCC(CC(=O)c1ccc(C)cc1)C(=O)O (stereo not given),-12.2% (inactive)
20,CCCCNc1ccc(C(=O)OCCN(CC)CC)cc1,81.8% (active)
21,C/C=C(/C(=C/C)c1ccc(OC(C)=O)cc1)c1ccc(OC(C)=O)cc1,108% (active)
22,O=C(Nc1ccc(Oc2ccc(Cl)cc2)c(Cl)c1)c1cc(I)cc(I)c1O,128% (active)
23,CC(=O)Nc1ccc(OC(=O)c2ccccc2OC(C)=O)cc1,-5.8% (inactive)
24,O=C(/C=C/c1ccccc1)OCc1ccccc1,5.05% (inactive)

# Assay: reduced SW480 viability measured with CellTiter-Glo, NPC library, primary (AID 1117343;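 active means compounds that lower viability of the colon cancer cells in the luminescence readout, with no numeric limit stated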)
# Conditions: CellTiter-Glo luminescence; at 20 µM (top of the series)
row,Compound,viability decrease (inhibition)
1,COC(=O)Nc1nc2ccc(C(=O)C3CC3)cc2[nH]1,32.9% (inactive)
2,Oc1ccc(C(O)CNCCCCCCNCC(O)c2ccc(O)c(O)c2)cc1O (stereo not given),42.9% (inactive)
3,CC(=O)OC[C@H]1O[C@@H](OC(C)=O)[C@H](OC(C)=O)[C@@H]1OC(C)=O,13.1% (inactive)
4,Cc1ccccc1N=Nc1ccc(N=Nc2c(O)ccc3ccccc23)c(C)c1,17.9% (inactive)
5,Nc1ccc(C(=O)OCC(O)CO)cc1 (stereo not given),-16.3% (inactive)
6,NNc1nnc(NN)c2ccccc12,22.7% (inactive)
7,Cc1ncc(CO)c(C=O)c1O,24.3% (inactive)
8,CCOC(=O)c1cc(=O)c2c(OCC(COc3cccc4oc(C(=O)OCC)cc(=O)c34)OC(=O)[C@@H](N)CCCCN)cccc2o1,-75% (inactive)
9,CN(C)[C@@H]1C(=O)C(C(=O)NCN2CCCC2)=C(O)[C@@]2(O)C(=O)C3=C(O)c4c(O)cccc4[C@@](C)(O)C3C[C@@H]12 (stereo not given in full),-73.8% (inactive)
10,Nc1nc(=O)n([C@@H]2O[C@H](CO)[C@@H](O)[C@@H]2F)cc1I,32.2% (inactive)
11,OCC(O)CS (stereo not given),-24% (inactive)
12,Nc1ccc(/C=C/c2ccc(N)cc2S(=O)(=O)O)c(S(=O)(=O)O)c1,13% (active)
13,CC(=O)Nc1ccn(C2COC(COC(=O)c3ccccc3)O2)c(=O)n1 (stereo not given),26.9% (inactive)
14,COC1=C(OC)C(=O)C(CC=C(C)CCC=C(C)CCC=C(C)CCC=C(C)CCC=C(C)CCC=C(C)CCC=C(C)CCC=C(C)CCC=C(C)CCC=C(C)C)=C(C)C1=O,-7.3% (inactive)
15,NC[C@H]1O[C@H](O[C@H]2[C@@H](O)[C@@H](O[C@H]3O[C@H](CO)[C@@H](O)[C@H](N)[C@@H]3O)[C@H](N)C[C@@H]2N)[C@H](N)C[C@H]1O,39.1% (inactive)
16,Cc1ccc(O)c(-n2nc3ccccc3n2)c1,40.7% (inactive)
17,Nc1c(NC/C=C\COc2cc(CN3CCCCC3)ccn2)c(=O)c1=O,-4.4% (inactive)
18,CCCCNC(=O)NS(=O)(=O)c1ccc(N)cc1,27.3% (inactive)
19,CC(=O)c1cc2ccccc2s1,32.8% (inactive)
20,NS(=O)(=O)c1ccc(Cl)c(S(N)(=O)=O)c1,-5.6% (inactive)
21,CC(C)Cc1ccc(CC(=O)O)cc1,4.2% (inactive)

# Source: PubChem BioAssay
